Inconclusive results are not listed. The source made the active and inactive calls. Calls come from the whole dose curve; as a rule, active = well fitted inhibition curve with a large enough effect; inconclusive = small, poorly fitted or top-dose-only effect; inactive = flat fitted curve, though single readings scatter.

Test in all cases: qHTS profiling for inhibitors of Plasmodium falciparum proliferation (AID 504749); note: nearly all actives have a fitted effect of over 60% in size
Conditions in all cases: P. falciparum in erythrocytes, SYBR Green DNA, 72 h; series mostly up to 28.7 µM
For orientation: In qHTS, concentration-response curves come from the screen itself.

One test deals with CP291. In a few lines: (§1)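 Infected RBCs, 0.3% parasitemia/2.5% Hct final; cpd 72 h, 37 C, 5% CO2; lysis buffer with saponin/triton/SYBR Green I, o/n RT dark; FI 485/535; norm. to artemisinin (0.29 uM) and DMSO.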
For the next test, the system named is CP297. In a few lines:
as §1

Another test relates to CP305. In a few lines:
as §1

The subject of the next test is CP315. In outline:
as §1

The test system of the next test is CP325. In a few lines:
as §1

Another test concerns CP329. In a few lines: as §1
In the next test the test system is DIV30. In a few lines:
as §1

The test system of the next test is ECU. In a few lines:
as §1

The next test relates to FAB9. In a few lines: as §1
The next test deals with HB3. In outline: as §1
The next test has as its system ICS. In a few lines: as §1
A further test concerns N140. In a few lines: as §1
A further test relates to CP335. In a few lines: as §1
For the next test, the system named is DIV14. In a few lines:
as §1

For the next test, the system named is DIV17. In a few lines: as §1
For a further test, the system named is Dd2. In outline: as §1
Another test relates to GB4. In a few lines: as §1
The subject of the next test is JCK. In a few lines:
as §1

The subject of a further test is DFO2036. In a few lines: as §1
Another test concerns P93_24. In outline:
as §1
Potency is the fitted concentration of half-maximal effect.

Consider `CN(Cc1cnc2nc(N)nc(N)c2n1)c1ccc(C(=O)N[C@@H](CCC(=O)O)C(=O)O)cc1`, for which the Potency result in the test on CP291, in the test on CP297, with CP305, with CP315, with CP325 and in the test on CP329 was “inactive” throughout. Moreover, the Potency entry in the test with DIV30 and in the test on N140 was “inactive” throughout. Moreover, the Potency in the test with ECU was 0.112 µM (active); in the test on FAB9 it was 0.0316 µM (active); in the test on HB3, 0.141 µM (active); in the test on ICS, 0.112 µM (active).
Turning to `O=C(Nc1ccc([N+](=O)[O-])cc1Cl)c1cc(Cl)ccc1O`, the Potency is 1.2 µM (active) in the test with CP291; 8.49 µM (active) in the test on CP297; 2.13 µM (active) in the test on CP305; 1.51 µM (active) with CP335; 1.07 µM (active) in the test with DIV14; 1.2 µM (active) with DIV17. In addition, the Potency is 0.891 µM (active) in the test with Dd2; 1 µM (active) in the test with ECU; 1.35 µM (active) in the test with GB4; 0.631 µM (active) in the test on ICS; 0.631 µM (active) with N140. Besides, the Potency result in the test with FAB9 and in the test on JCK was “inactive” in each case.
As to `COc1ccc2[nH]cc(CCNC(C)=O)c2c1`, the Potency entry with CP291, in the test on CP297, with CP305, in the test with CP325, in the test on CP329 and in the test on CP335 was “inactive” throughout. Also, the Potency result with DFO2036, in the test with DIV14, in the test on DIV17, in the test with DIV30, in the test with Dd2 and with ECU was “inactive” in each case. The Potency result with FAB9, with GB4, in the test with HB3, in the test on ICS, with JCK and in the test with N140 was “inactive” throughout. Further, the Potency entry with P93_24 was “inactive”.
`CN1CCC(=C2c3ccccc3CC(=O)c3sccc32)CC1`: the Potency entry in the test with CP315, in the test with DFO2036 and with HB3 was “inactive” throughout. Further, the Potency in the test on DIV14 was 5.36 µM (active); in the test with DIV17, 6.01 µM (active); in the test on Dd2, 4.47 µM (active); in the test with ECU, 7.08 µM (active); in the test on FAB9, 6.31 µM (active); in the test on GB4, 1.51 µM (active).
On to `Clc1ccc(C(c2ccccc2Cl)C(Cl)Cl)cc1` (stereo not given), for which the Potency entry in the test with CP291, with CP315, with CP325, with DFO2036, in the test on Dd2 and with ECU was “inactive” each time. In addition, the Potency entry in the test with FAB9, with HB3, in the test on JCK, with N140 and in the test on P93_24 was “inactive” each time.
As to `O=C1c2c(O)ccc(O)c2C(=O)c2c(NCCNCCO)ccc(NCCNCCO)c21`, the Potency in the test with CP291 is 6.42 µM (active); in the test with CP297, 6.42 µM (active); in the test on CP305, 5.1 µM (active); in the test on CP315 it was 6.42 µM (active); in the test on CP335, 2.87 µM (active); in the test on DFO2036 it was 2.51 µM (active). The Potency with DIV14 is 4.55 µM (active); with DIV17, 2.56 µM (active); with DIV30, 5.1 µM (active); with Dd2 it was 1.58 µM (active); with GB4, 2.87 µM (active); in the test with HB3 it was 3.16 µM (active). Moreover, the results for the Potency in the test on ICS, in the test with N140 and in the test on P93_24 were 1.58 µM (active), 2.24 µM (active) and 1.78 µM (active), respectively.
With `CC(COc1ccccc1)N(CCCl)Cc1ccccc1` (stereo not given), the Potency entry in the test on CP305, in the test with CP315, with CP325, with DFO2036, in the test on FAB9 and in the test with HB3 was “inactive” in each case. Moreover, the Potency entry in the test on JCK is “inactive”. In addition, the Potency in the test on DIV17 is 6.01 µM (active); in the test with ICS it was 11.2 µM (active).
For the molecule `CN(C)CCC=C1c2ccccc2C=Cc2ccccc21`, the Potency result with CP315, in the test on CP325, in the test on CP329, in the test on DFO2036, with ECU and in the test with FAB9 was “inactive” throughout. Besides, the Potency entry in the test with HB3 and with N140 was “inactive” each time. The Potency was 2.39 µM (active) in the test with DIV14, 3.79 µM (active) with DIV17 and 8.91 µM (active) in the test on ICS.
In the case of `O=C(c1ccc(OCCN2CCCCC2)cc1)c1c(-c2ccc(O)cc2)sc2cc(O)ccc12`, the Potency in the test with CP297 is 12 µM (active); with CP315, 19 µM (active); in the test with CP335, 6.75 µM (active); in the test on DIV14, 12 µM (active); in the test on DIV17, 15.1 µM (active); in the test with Dd2, 14.1 µM (active). For the same molecule, the Potency with GB4 is 8.49 µM (active); in the test on HB3, 7.08 µM (active); in the test on ICS it was 2 µM (active); in the test with N140, 11.2 µM (active); in the test with P93_24, 8.91 µM (active).
In the case of `CN(C)CCOC(c1ccccc1)c1ccccc1`, the Potency result with CP315, with CP329, in the test on CP335, in the test on DFO2036, in the test with ECU and with FAB9 was “inactive” each time. For the same molecule, the Potency result in the test with HB3 and in the test on JCK was “inactive” throughout.
As to `CS(=O)(=O)CCNCc1ccc(-c2ccc3ncnc(Nc4ccc(OCc5cccc(F)c5)c(Cl)c4)c3c2)o1`, the Potency entry in the test with CP291, in the test on CP305, in the test on CP315, in the test with CP325, in the test with CP329 and with CP335 was “inactive” each time. The Potency entry in the test with DFO2036, with DIV14, in the test with DIV17, in the test with DIV30, with Dd2 and in the test with ECU was “inactive” throughout. In addition, the Potency entry in the test on FAB9, in the test on GB4, in the test on HB3, in the test with ICS, in the test on JCK and in the test on N140 was “inactive” throughout. In addition, in the test on P93_24, the Potency entry was “inactive”.
For `COc1ccccc1OCCNCC(O)COc1cccc2[nH]c3ccccc3c12` (stereo not given), the Potency entry in the test with CP297, with CP305, with CP315, in the test with CP325, in the test on CP329 and in the test with FAB9 was “inactive” throughout. Moreover, the Potency entry with HB3 is “inactive”. Further, the Potency is 14.1 µM (active) in the test with DFO2036; 13.5 µM (active) with DIV14; 10 µM (active) with ECU; 7.08 µM (active) in the test on ICS; 12.6 µM (active) with N140.
Regarding `NCCS(=O)(=O)O`, the Potency entry in the test with CP297, in the test with CP305, in the test with CP325, in the test on CP329, with CP335 and in the test on DFO2036 was “inactive” throughout. Further, the Potency entry in the test on DIV14, with DIV17, in the test with DIV30, in the test on Dd2, in the test with ECU and in the test on FAB9 was “inactive” each time. Moreover, the Potency result with GB4, in the test on HB3, in the test on ICS, in the test with JCK, in the test with N140 and with P93_24 was “inactive” each time.
With `CCC1(c2ccccc2)C(=O)NCNC1=O`, the Potency entry with CP291, in the test with CP297, in the test on CP305, in the test with CP315, in the test with CP325 and in the test with CP329 was “inactive” in each case. Besides, the Potency entry in the test on DFO2036, in the test on DIV14, in the test with DIV17, with DIV30, in the test with Dd2 and in the test on ECU was “inactive” throughout. Also, the Potency entry in the test with FAB9, with GB4, with HB3, with JCK, in the test on N140 and in the test with P93_24 was “inactive” throughout.
